This note sets out measurements from the supplement of paper PMC3545927.

For this assay, the target named is furin, P09958. Kind of assay: furin cleavage Z-score vs untreated control; higher = more cleavage, active = 3.5 or more, inactive = 1 or less, 8 variable residues between constant flanks. In short, it runs like this:
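Cleavage by purified furin was measured on 8-mer peptides fused to a cDNA oligonucleotide and held on magnetic beads by their N-terminus. Reactions (0.01 ml, 1:10 enzyme:substrate) ran 7.5, 15 or 30 min in 50 mM HEPES pH 7.5 with CaCl2 and NaCl. Released DNA was adapter-tagged by PCR and sequenced, with read counts giving abundance. Log counts versus furin-free reactions were lowess-adjusted and scaled by median absolute deviation to give the cleavage Z-score.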

The other results are listed elsewhere or left out. The true hit rate is not given.

Chain of furin, P09958 (P09958 whole entry, the tested form may be a part): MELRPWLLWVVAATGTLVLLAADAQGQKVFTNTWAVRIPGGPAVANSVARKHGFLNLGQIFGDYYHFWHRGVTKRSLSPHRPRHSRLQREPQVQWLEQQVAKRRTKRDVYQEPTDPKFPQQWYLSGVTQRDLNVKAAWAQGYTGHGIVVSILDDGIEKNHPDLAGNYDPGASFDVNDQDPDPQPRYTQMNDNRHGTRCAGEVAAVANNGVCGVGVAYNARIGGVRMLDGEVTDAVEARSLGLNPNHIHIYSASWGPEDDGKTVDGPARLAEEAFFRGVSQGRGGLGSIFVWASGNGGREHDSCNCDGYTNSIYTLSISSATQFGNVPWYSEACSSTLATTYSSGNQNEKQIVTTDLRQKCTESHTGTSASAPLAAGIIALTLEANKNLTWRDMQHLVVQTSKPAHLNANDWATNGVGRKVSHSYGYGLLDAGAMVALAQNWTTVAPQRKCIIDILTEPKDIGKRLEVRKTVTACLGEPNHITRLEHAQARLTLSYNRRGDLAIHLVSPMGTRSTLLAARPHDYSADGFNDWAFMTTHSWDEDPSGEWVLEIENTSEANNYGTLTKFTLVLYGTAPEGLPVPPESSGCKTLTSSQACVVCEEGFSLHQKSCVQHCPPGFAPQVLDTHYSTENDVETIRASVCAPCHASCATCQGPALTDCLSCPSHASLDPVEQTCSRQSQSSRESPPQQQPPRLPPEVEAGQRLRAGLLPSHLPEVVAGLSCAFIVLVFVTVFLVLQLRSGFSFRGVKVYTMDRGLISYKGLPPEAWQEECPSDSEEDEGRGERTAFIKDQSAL

B1: HC1329 (peptide)
chain: CAESTLSTALAGNASASA
For B1, the “furin cleavage Z-score” value was -0.324 (inactive) (7.5 min), 0.0602 (inactive) (15 min) and 1.27 (30 min).

B2: HC2411 (peptide)
chain: CAEVPCHRPDAGNASASA
As to B2, the “furin cleavage Z-score” value (7.5 min) was -1.49 (inactive), the “furin cleavage Z-score” value (15 min) was -0.692 (inactive) and the “furin cleavage Z-score” value (30 min) is 0.135 (inactive).

B3: FS-1310 (peptide)
chain: CAASSSKKRSAGNASASA
B3: the “furin cleavage Z-score” value is, setting by setting: (7.5 min) 1.7; (15 min) 1.89; (30 min) 0.28 (inactive).

B4: FS-794 (peptide)
chain: CAHNGRKKRSAGNASASA
For B4, the “furin cleavage Z-score” value (7.5 min) is 12.6 (active), the “furin cleavage Z-score” value (15 min) is 13.4 (active) and the “furin cleavage Z-score” value (30 min) was 9.77 (active).

B5: FS-598 (peptide)
chain: CAILSRKKRSAGNASASA
Consider B5, for which the “furin cleavage Z-score” value by setting is: (7.5 min) 13.1 (active); (15 min) 11 (active); (30 min) 8.58 (active).

B6: FS-1587 (peptide)
chain: CADTGYPKRSAGNASASA
Consider B6, for which the “furin cleavage Z-score” value by setting is: (7.5 min) 0.338 (inactive); (15 min) -0.532 (inactive); (30 min) 2.06.

B7: HC641 (peptide)
chain: CAHNGLRDLAAGNASASA
Turning to B7, the “furin cleavage Z-score” value runs as follows: (7.5 min) -0.235 (inactive); (15 min) 0.0336 (inactive); (30 min) 0.434 (inactive).

B8: HC2367 (peptide)
chain: CAEVPCHFPSAGNASASA
Regarding B8, the “furin cleavage Z-score” value (7.5 min) was 0.277 (inactive), the “furin cleavage Z-score” value (15 min) is -0.0294 (inactive) and the “furin cleavage Z-score” value (30 min) is 0.605 (inactive).

B9: HC2251 (peptide)
chain: CAEVVTSTWDAGNASASA
With B9, the “furin cleavage Z-score” value is, setting by setting: (7.5 min) -0.232 (inactive); (15 min) -0.217 (inactive); (30 min) -0.0353 (inactive).

B10: FS-202 (peptide)
chain: CATPKRSRRDAGNASASA
With B10, the “furin cleavage Z-score” value (7.5 min) is 10.5 (active), the “furin cleavage Z-score” value (15 min) was 10.4 (active) and the “furin cleavage Z-score” value (30 min) is 6.86 (active).

B11: FS-1251 (peptide)
chain: CAQPSSSRRDAGNASASA
Regarding B11, the “furin cleavage Z-score” value (7.5 min) is -0.0806 (inactive), the “furin cleavage Z-score” value (15 min) was -1.03 (inactive) and the “furin cleavage Z-score” value (30 min) is -1.19 (inactive).

B12: FS-761 (peptide)
chain: CAEAWRSRRDAGNASASA
As for B12, the “furin cleavage Z-score” value by setting is: (7.5 min) 5 (active); (15 min) 6.16 (active); (30 min) 5.62 (active).

B13: HC2213 (peptide)
chain: CAEVVTSRWVAGNASASA
B13: the “furin cleavage Z-score” value (7.5 min) is 0.434 (inactive), the “furin cleavage Z-score” value (15 min) was -0.178 (inactive) and the “furin cleavage Z-score” value (30 min) was found to be 1.55.

B14: FS-573 (peptide)
chain: CAVLTRSRRDAGNASASA
As to B14, the “furin cleavage Z-score” value reads like this: (7.5 min) 15.8 (active); (15 min) 16 (active); (30 min) 10.2 (active).

B15: HC282 (peptide)
chain: CATPTVATRDAGNASASA
As for B15, the “furin cleavage Z-score” value is -1.53 (inactive) (7.5 min), 0.0271 (inactive) (15 min) and -0.971 (inactive) (30 min).

B16: FS-259 (peptide)
chain: CAKPARVSKDAGNASASA
B16: the “furin cleavage Z-score” value (7.5 min) was -0.289 (inactive), the “furin cleavage Z-score” value (15 min) was -0.617 (inactive) and the “furin cleavage Z-score” value (30 min) was -0.0479 (inactive).

B17: FS-1202 (peptide)
chain: CAGPQRQKKLAGNASASA
Take B17: the “furin cleavage Z-score” value (7.5 min) was -0.669 (inactive), the “furin cleavage Z-score” value (15 min) was -1.47 (inactive) and the “furin cleavage Z-score” value (30 min) is -0.377 (inactive).

B18: FS-44 (peptide)
chain: CAKPARRKRLAGNASASA
Take B18: the “furin cleavage Z-score” value is, setting by setting: (7.5 min) 8.86 (active); (15 min) 9.53 (active); (30 min) 10.1 (active).

B19: FS-939 (peptide)
chain: CALHSRPQRLAGNASASA
B19: the “furin cleavage Z-score” value runs as follows: (7.5 min) 0.578 (inactive); (15 min) 1.4; (30 min) 1.43.

B20: FS-210 (peptide)
chain: CAWHSRRKRLAGNASASA
For B20, the “furin cleavage Z-score” value runs as follows: (7.5 min) 9.83 (active); (15 min) 11.7 (active); (30 min) 10.6 (active).

B21: FS-1526 (peptide)
chain: CAGPIRRKRLAGNASASA
For the sequence B21, the “furin cleavage Z-score” value is 11.1 (active) (7.5 min), 11.4 (active) (15 min) and 9.25 (active) (30 min).

B22: FS-607 (peptide)
chain: CALHSRNKRLAGNASASA
Consider B22, for which the “furin cleavage Z-score” value was 7.17 (active) (7.5 min), 9.47 (active) (15 min) and 6.69 (active) (30 min).

B23: HC1801 (peptide)
chain: CANEMEECSQAGNASASA
For the sequence B23, the “furin cleavage Z-score” value by setting is: (7.5 min) -0.962 (inactive); (15 min) 0.682 (inactive); (30 min) -0.461 (inactive).

B24: HC2178 (peptide)
chain: CAETVTSTWVAGNASASA
For B24, the “furin cleavage Z-score” value was -0.174 (inactive) (7.5 min), 0.0107 (inactive) (15 min) and 0.00907 (inactive) (30 min).

B25: FS-1390 (peptide)
chain: CAQQELRKRLAGNASASA
In the case of B25, the “furin cleavage Z-score” value reads like this: (7.5 min) 0.809 (inactive); (15 min) 0.166 (inactive); (30 min) 1.43.

B26: FS-312 (peptide)
chain: CAVQVRGKRLAGNASASA
For the sequence B26, the “furin cleavage Z-score” value reads like this: (7.5 min) 6.21 (active); (15 min) 7.9 (active); (30 min) 7.68 (active).

B27: HC477 (peptide)
chain: CAVGGVEHRLAGNASASA
B27: the “furin cleavage Z-score” value reads like this: (7.5 min) 0.551 (inactive); (15 min) 1.48; (30 min) 0.304 (inactive).

B28: FS-9 (peptide)
chain: CAARRRRKRLAGNASASA
Take B28: the “furin cleavage Z-score” value reads like this: (7.5 min) 9.78 (active); (15 min) 12.2 (active); (30 min) 9.85 (active).

B29: FS-618 (peptide)
chain: CANKVRAKRSAGNASASA
With B29, the “furin cleavage Z-score” value was 10.6 (active) (7.5 min), 10.4 (active) (15 min) and 8.36 (active) (30 min).

B30: FS-1203 (peptide)
chain: CAGQPGLKRSAGNASASA
Turning to B30, the “furin cleavage Z-score” value (7.5 min) is -1.59 (inactive), the “furin cleavage Z-score” value (15 min) came out at 1.19 and the “furin cleavage Z-score” value (30 min) is -2.33 (inactive).

B31: FS-1267 (peptide)
chain: CARRRRDSRSAGNASASA
Turning to B31, the “furin cleavage Z-score” value (7.5 min) was 9.84 (active), the “furin cleavage Z-score” value (15 min) was 9.21 (active) and the “furin cleavage Z-score” value (30 min) was 7.48 (active).

B32: FS-103 (peptide)
chain: CAVFSRDSRSAGNASASA
With B32, the “furin cleavage Z-score” value was 2.25 (7.5 min), 0.692 (inactive) (15 min) and 2.36 (30 min).

B33: FS-624 (peptide)
chain: CARRATLKRSAGNASASA
As for B33, the “furin cleavage Z-score” value is 3.99 (active) (7.5 min), 5.42 (active) (15 min) and 4.76 (active) (30 min).

B34: FS-2298 (peptide)
chain: CARRRRRKESAGNASASA
In the case of B34, the “furin cleavage Z-score” value runs as follows: (7.5 min) 2.91; (15 min) 3.94 (active); (30 min) 2.81.

B35: HC671 (peptide)
chain: CAKGWRLLAPAGNASASA
B35: the “furin cleavage Z-score” value is 0.0408 (inactive) (7.5 min), 0.181 (inactive) (15 min) and -0.469 (inactive) (30 min).

B36: HC1381 (peptide)
chain: CALPINALSNAGNASASA
With B36, the “furin cleavage Z-score” value runs as follows: (7.5 min) 0.137 (inactive); (15 min) -0.538 (inactive); (30 min) -0.0923 (inactive).

B37: HC939 (peptide)
chain: CAFWEGVFTGAGNASASA
On to B37, for which the “furin cleavage Z-score” value is -1.63 (inactive) (7.5 min), 0.063 (inactive) (15 min) and -1.49 (inactive) (30 min).

B38: HC223 (peptide)
chain: CATLTCGFADAGNASASA
Regarding B38, the “furin cleavage Z-score” value was -1.51 (inactive) (7.5 min), -0.777 (inactive) (15 min) and -0.721 (inactive) (30 min).

B39: HC2224 (peptide)
chain: CAEVVTSTIVAGNASASA
As to B39, the “furin cleavage Z-score” value was 1.34 (7.5 min), 0.923 (inactive) (15 min) and -0.591 (inactive) (30 min).

B40: HC1784 (peptide)
chain: CAIEMEECSQAGNASASA
Regarding B40, the “furin cleavage Z-score” value was 0.115 (inactive) (7.5 min), -0.919 (inactive) (15 min) and -0.409 (inactive) (30 min).

B41: FS-1481 (peptide)
chain: CARRRRAKRSAGNASASA
Turning to B41, the “furin cleavage Z-score” value (7.5 min) was 10 (active), the “furin cleavage Z-score” value (15 min) was 9.95 (active) and the “furin cleavage Z-score” value (30 min) was 7.99 (active).

B42: HC34 (peptide)
chain: CAMEECCQHLAGNASASA
Regarding B42, the “furin cleavage Z-score” value was 0.752 (inactive) (7.5 min), -0.68 (inactive) (15 min) and 0.844 (inactive) (30 min).

B43: FS-1120 (peptide)
chain: CAERSREMRAAGNASASA
For B43, the “furin cleavage Z-score” value was 0.288 (inactive) (7.5 min), 0.367 (inactive) (15 min) and -1.27 (inactive) (30 min).

B44: FS-1522 (peptide)
chain: CAESTRTRRAAGNASASA
As for B44, the “furin cleavage Z-score” value was 8.54 (active) (7.5 min), 9.73 (active) (15 min) and 8.09 (active) (30 min).

B45: FS-417 (peptide)
chain: CAERSRKRRAAGNASASA
On to B45, for which the “furin cleavage Z-score” value reads like this: (7.5 min) 11.5 (active); (15 min) 10.5 (active); (30 min) 7.42 (active).

B46: FS-132 (peptide)
chain: CAHPSRKRRAAGNASASA
As to B46, the “furin cleavage Z-score” value was 11.3 (active) (7.5 min), 11.3 (active) (15 min) and 8.53 (active) (30 min).

B47: FS-123 (peptide)
chain: CAERSRVCRCAGNASASA
As to B47, the “furin cleavage Z-score” value was -0.711 (inactive) (7.5 min), 0.103 (inactive) (15 min) and 2.18 (30 min).

B48: HC840 (peptide)
chain: CAHPNIEEVAAGNASASA
Regarding B48, the “furin cleavage Z-score” value (7.5 min) was 0.6 (inactive), the “furin cleavage Z-score” value (15 min) is -0.828 (inactive) and the “furin cleavage Z-score” value (30 min) was 0.48 (inactive).

B49: FS-1211 (peptide)
chain: CAHPVREARAAGNASASA
Regarding B49, the “furin cleavage Z-score” value reads like this: (7.5 min) 3.66 (active); (15 min) 5.02 (active); (30 min) 5.4 (active).

B50: HC1127 (peptide)
chain: CAHYVPESDAAGNASASA
B50: the “furin cleavage Z-score” value runs as follows: (7.5 min) -0.402 (inactive); (15 min) -0.697 (inactive); (30 min) -1.88 (inactive).
